Records with an inconclusive call do not appear. Where a call stands in place of a potency, no number is given. The source made the active and inactive calls. Calls come from the whole dose curve; as a rule, active = well fitted inhibition curve with a large enough effect; inconclusive = small, poorly fitted or top-dose-only effect; inactive = flat fitted curve, though single readings scatter.
Experiments:
Test in all cases: qHTS profiling for inhibitors of Plasmodium falciparum proliferation (AID 504749); note: nearly all actives have a fitted effect of over 60% in size
Conditions in all cases: P. falciparum in erythrocytes, SYBR Green DNA, 72 h; series mostly up to 12.8 µM
7G8 = test system: 7G8
In short: (§1)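 Each compound contacts P. falciparum-infected red blood cells for 72 h at 37 C; lysis buffer (Tris, EDTA, saponin, Triton X, SYBR Green I) is added and fluorescence measured next morning; values normalized to controls.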

AA1029 = test system: AA1029
In short: as §1

C2A = test system: C2A
In short: as §1

CP211 = test system: CP211
In short: as §1

CP217 = test system: CP217
In short: as §1

CP237 = test system: CP237
In short: as §1

CP252 = test system: CP252
In short: as §1

CP268 = test system: CP268
In short: as §1

CP269 = test system: CP269
In short: as §1

CP286 = test system: CP286
In short: as §1

CP291 = test system: CP291
In short: as §1

CP315 = test system: CP315
In short: as §1

P93_24 = test system: P93_24
In short: as §1

P94_40 = test system: P94_40
In short: as §1

TAB165 = test system: TAB165
In short: as §1

DFO2036 = test system: DFO2036
In short: as §1

DIV30 = test system: DIV30
In short: as §1

ECU = test system: ECU
In short: as §1

HB3 = test system: HB3
In short: as §1

ICS = test system: ICS
In short: as §1
Potency is the fitted concentration of half-maximal effect.

Structure (SMILES)	Potency (7G8)	Potency (AA1029)	Potency (C2A)	Potency (CP211)	Potency (CP217)	Potency (CP237)	Potency (CP252)	Potency (CP268)	Potency (CP269)	Potency (CP286)	Potency (CP291)	Potency (CP315)	Potency (P93_24)	Potency (P94_40)	Potency (TAB165)	Potency (DFO2036)	Potency (DIV30)	Potency (ECU)	Potency (HB3)	Potency (ICS)
C[C@@H](CCc1ccccc1)NC[C@H](O)c1ccc(O)c(C(N)=O)c1	11.2 µM (active)	inactive	inactive	inactive	inactive	inactive	inactive	inactive	inactive	inactive	inactive	inactive	inactive	inactive	inactive					
O=C(c1ccccc1)c1ccc2n1CC[C@H]2C(=O)O	inactive	inactive	inactive	inactive	inactive	inactive	inactive	inactive	inactive	inactive	inactive	inactive	inactive	inactive	inactive	inactive	inactive	inactive	inactive	inactive
C[C@@H]1COc2c(N3CCN(C)CC3)c(F)cc3c(=O)c(C(=O)O)cn1c23	inactive	inactive	inactive	inactive	inactive	inactive	inactive	inactive	inactive	inactive	inactive	inactive	inactive	inactive	inactive	inactive	inactive	inactive	inactive	inactive
C[C@@H]1c2cccc(O)c2C(O)=C2C(=O)[C@@]3(O)C(O)=C(C(N)=O)C(=O)[C@@H](N(C)C)[C@@H]3[C@@H](O)[C@@H]21	3.98 µM (active)			inactive	inactive															3.55 µM (active)
CC[C@]1(C)CC(=O)NC1=O	inactive	inactive	inactive	inactive	inactive	inactive	inactive	inactive	inactive	inactive	inactive	inactive	inactive	inactive	inactive	inactive	inactive	inactive	inactive	inactive
CC(C)(C)NC[C@H](O)c1cc(O)cc(O)c1	inactive	inactive	inactive		inactive	inactive	inactive	inactive	inactive	inactive	inactive	inactive	inactive	inactive	inactive	inactive	inactive	inactive	inactive	inactive
CC(=O)OCC1=C(C(=O)O)N2C(=O)[C@@H](NC(=O)CSc3ccncc3)[C@@H]2SC1	inactive	inactive	inactive	inactive	inactive	inactive	inactive	inactive	inactive	inactive	inactive	inactive	inactive	inactive	inactive	inactive	inactive	inactive	inactive	inactive
NC(=O)c1cc[n+](CC2=C(C(=O)O)N3C(=O)[C@@H](NC(=O)[C@H](c4ccccc4)S(=O)(=O)[O-])[C@@H]3SC2)cc1	0.178 µM (active)					1.41 µM (active)		4.05 µM (active)	1.61 µM (active)	1.78 µM (active)			1.26 µM (active)	1.26 µM (active)	1 µM (active)	1.78 µM (active)	2.28 µM (active)	2 µM (active)	0.891 µM (active)	0.355 µM (active)
CCCN[C@@H](C)C(=O)Nc1ccccc1C	inactive	inactive	inactive	inactive	inactive	inactive	inactive	inactive	inactive	inactive	inactive	inactive	inactive	inactive	inactive	inactive	inactive	inactive	inactive	inactive
CO/N=C(\C(=O)N[C@@H]1C(=O)N2C(C(=O)O)=C(COC(C)=O)CS[C@@H]12)c1csc(N)n1	inactive	inactive	inactive	inactive	inactive	inactive	inactive	inactive	inactive	inactive	inactive	inactive	inactive	inactive	inactive	inactive	inactive	inactive	inactive	inactive
CCn1cc(C(=O)O)c(=O)c2cc(F)c(N3CCN[C@@H](C)C3)c(F)c21	inactive	inactive	inactive	inactive	inactive	inactive	inactive		inactive			inactive	inactive	inactive	inactive	inactive	inactive	inactive	inactive	inactive
CO[C@]1(NC(=O)CSCC#N)C(=O)N2C(C(=O)O)=C(CSc3nnnn3C)CS[C@H]21	inactive	inactive	inactive	inactive	inactive	inactive	inactive	inactive	inactive	inactive	inactive	inactive	inactive	inactive	inactive	inactive	inactive	inactive	inactive	inactive
CCCN(CCC)C(=O)[C@@H](CCC(=O)O)NC(=O)c1ccccc1	inactive	inactive	inactive	inactive	inactive	inactive	inactive	inactive	inactive	inactive	inactive	inactive	inactive	inactive	inactive	inactive	inactive	inactive	inactive	inactive
CC(C)(O/N=C(\C(=O)N[C@@H]1C(=O)N2C(C(=O)[O-])=C(C[n+]3ccccc3)CS[C@@H]12)c1csc(N)n1)C(=O)O	inactive	inactive	inactive	inactive	inactive	inactive	inactive	inactive	inactive	inactive	inactive	inactive	inactive	inactive	inactive	inactive	inactive	inactive	inactive	inactive
CO[C@H]1C[C@@H](O[C@@H]2[C@H](C)[C@H](O[C@@H]3O[C@@H](C)C[C@@H](N(C)C)[C@@H]3O)[C@H](C)C[C@]3(CO3)C(=O)[C@H](C)[C@H](O)[C@H](C)[C@H](C)OC(=O)[C@@H]2C)O[C@@H](C)[C@H]1O	inactive	inactive	inactive	inactive	inactive	inactive	inactive	inactive	inactive	inactive	inactive	inactive	inactive	inactive	inactive	inactive	inactive	inactive	inactive	inactive
CC1(C)O[C@@H]2C[C@H]3[C@H]4C[C@H](F)C5=CC(=O)C=C[C@@]5(C)[C@@H]4[C@H](O)C[C@]3(C)[C@]2(C(=O)CO)O1	inactive	inactive	inactive	inactive	inactive	inactive	inactive	inactive	inactive	inactive	inactive	inactive	inactive	inactive	inactive	inactive	inactive	inactive	inactive	inactive
CC(=O)O[C@@H](C)C[N+](C)(C)C	inactive	inactive	inactive	inactive	inactive	inactive	inactive	inactive	inactive	inactive	inactive	inactive	inactive		inactive	inactive	inactive	inactive	inactive	inactive
CCN[C@@H]1C[C@H](C)S(=O)(=O)c2sc(S(N)(=O)=O)cc21	inactive	inactive	inactive	inactive	inactive	inactive	inactive	inactive	inactive	inactive	inactive	inactive	inactive	inactive	inactive	inactive	inactive	inactive	inactive	inactive
NC(=O)OC[C@H](O)COc1ccc(Cl)cc1	inactive	inactive	inactive	inactive	inactive	inactive	inactive	inactive	inactive	inactive	inactive	inactive	inactive	inactive	inactive	inactive	inactive	inactive	inactive	inactive
CCN(CC)CC#CCOC(=O)[C@@](O)(c1ccccc1)C1CCCCC1	8.91 µM (active)						inactive					inactive						12.6 µM (active)	inactive	
COCCc1ccc(OC[C@H](O)CNC(C)C)cc1	inactive	inactive	inactive	inactive	inactive	inactive	inactive	inactive	inactive	inactive	inactive	inactive	inactive	inactive	inactive	inactive	inactive	inactive	inactive	inactive
CN(N=O)C(=O)N[C@H]1[C@@H](O)[C@H](O)[C@H](CO)O[C@@H]1O	inactive	inactive	inactive	inactive	inactive	inactive	inactive	inactive	inactive	inactive	inactive	inactive	inactive	inactive	inactive	inactive	inactive	inactive	inactive	inactive
CCCN[C@@H](C)C(=O)Nc1c(C)csc1C(=O)OC	inactive	inactive	inactive	inactive	inactive	inactive	inactive	inactive	inactive	inactive	inactive	inactive	inactive	inactive	inactive	inactive	inactive	inactive	inactive	inactive
COc1c(O)cc2c(c1O)[C@@H]1O[C@@H](CO)[C@@H](O)[C@@H](O)[C@@H]1OC2=O	inactive	inactive	inactive	inactive	inactive	inactive	inactive	inactive	inactive	inactive	inactive	inactive	inactive	inactive	inactive	inactive	inactive	inactive	inactive	inactive
CC[C@H](NC(C)C)[C@H](O)c1ccc(O)c(O)c1		inactive	inactive	inactive	inactive	inactive	inactive	inactive	inactive	inactive	inactive	inactive	inactive	inactive	inactive	inactive	inactive	inactive	inactive	
CCC[C@H]1C(=O)N2C(N(C)C)=Nc3ccc(C)cc3N2C1=O	inactive	inactive	inactive	inactive	inactive	inactive	inactive	inactive	inactive	inactive	inactive	inactive	inactive	inactive	inactive	inactive	inactive	inactive	inactive	inactive
O=c1[nH]c(=O)n([C@@H]2C[C@H](O)[C@H](CO)O2)cc1I	inactive	inactive	inactive	inactive	inactive	inactive	inactive	inactive	inactive	inactive	inactive	inactive	inactive	inactive	inactive	inactive	inactive	inactive	inactive	inactive

Source: PubChem BioAssay (NCATS)
